# Laboratory results reported in PubChem BioAssay (NCATS).
# The source made the active and inactive calls. Calls come from the whole dose curve; as a rule, active = well fitted inhibition curve with a large enough effect; inconclusive = small, poorly fitted or top-dose-only effect; inactive = no such curve, though single readings can be large or run the other way.
# Assay: qHTS assay for measurement of the activity of small molecule inhibitors on Zika virus induced Caspase-3 activity in human astrocytoma cells (AID 1224859);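 note: plate controls were ZIKV-infected untreated cells for no effect and uninfected cells for full effect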
# Conditions: SNB-19 ZIKV-induced caspase-3/7, luminescence, 6 h; series mostly up to 45.7 µM; activity change, negative = inhibition: at the top concentration
# Method in brief: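 Compound added 1 h pre-infection; ZIKV 2 FFU/cell on SNB-19 cells, 6 h, 37 C/5% CO2. Caspase-Glo 3/7 luminescence; values as % inhibition of ZIKV-induced caspase activity.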
row,Structure (SMILES),"activity change, negative = inhibition"
1,CON=C(C(=O)N[C@@H]1C(=O)N2C(C(=O)O)=C(Cn3ccc(=N)n3CCO)CS[C@H]12)c1csc(N)n1,-4.22% (inactive)
2,CCc1cc(C(C)=NOCc2ccc(C3CCCCC3)c(C(F)(F)F)c2)ccc1CN1CC(C(=O)O)C1,3.01% (inactive)
3,COc1ccc([C@@H]2CNC(=O)C2)cc1OC1CCCC1,28.1% (inactive)
4,N#CC(=Cc1ccc(O)c(O)c1)C(=O)NCc1ccccc1,61.4% (inactive)
5,CC(=O)O[C@]1(C(C)=O)CC[C@H]2[C@@H]3C=C(C)C4=CC(=O)CC[C@]4(C)[C@@H]3CC[C@@]21C,27.2% (inactive)
6,C=CC[C@@H]1C=C(C)C[C@H](C)C[C@H](OC)[C@H]2O[C@@](O)(C(=O)C(=O)N3CCCC[C@H]3C(=O)O[C@H](C(C)=C[C@@H]3CC[C@H](O)[C@H](OC)C3)[C@@H](C)[C@@H](O)CC1=O)[C@@H](C)C[C@@H]2OC,15.6% (inactive)
7,N#CC(=C(N)Sc1ccc(N)cc1)c1ccccc1C(F)(F)F,0.926% (inactive)
8,COc1cc(C)c(Sc2cnc(NC(=O)c3ccc(CNC(C)C(C)(C)C)cc3)s2)cc1C(=O)N1CCN(C(C)=O)CC1 (centres undefined),102% (inactive)
9,COc1ccc(Nc2cc(-c3cnc(N)nc3)nc(N3CCOCC3)n2)cn1,63% (inactive)
10,C[N+]1(C)[C@@H]2C[C@@H](OC(=O)C(O)(c3cccs3)c3cccs3)C[C@H]1[C@@H]1O[C@@H]12,7.96% (inactive)
11,CC(=O)N[C@H]1[C@@H]([C@H](O)[C@H](O)CO)OC(C(=O)O)=C[C@@H]1N=C(N)N,26.8% (inactive)
12,C=C1C[C@@]2(O)O[C@@]3(C[C@H]2C(C)C)[C@H](C)CC[C@H]13,37.5% (inactive)
13,CS(=O)(=O)N1CCc2c(-c3cnc(N)nc3)nc(N3CCOCC3)nc21,53.3% (inactive)
14,O=C(O)c1ccc(Nc2ncc3c(n2)-c2ccc(Cl)cc2C(c2c(F)cccc2F)=NC3)cc1,172% (inactive)
15,Cc1ccc2nc(NCCN)c3ncc(C)n3c2c1,86.5% (inactive)
16,O=C(O)C=Cc1ccc(Cn2ccnc2)cc1,-12.3% (inactive)
17,CC(=O)N1CCN(c2ccc(OCc3nn(C)c(C)c3-c3cccc4c(CCCOc5cccc6ccccc56)c(C(=O)O)n(Cc5cccnc5)c34)cc2)CC1,160% (inactive)
18,NC1=N[C@H]2[C@H](CS[C@H]2CCCCC(=O)O)N1,6.31% [at 20.5 µM] (inactive)
19,OCc1ccccc1O[C@@H]1O[C@H](CO)[C@H](O)[C@H](O)[C@H]1O,6.67% (inactive)
20,OCCN1C[C@H](O)[C@@H](O)[C@H](O)[C@@H]1CO,4.9% (inactive)

row,Structure (SMILES),"activity change, negative = inhibition"
1,COC(=O)[C@@H]1CC2=CC(=O)CC[C@]2(C)[C@@]23O[C@@H]2C[C@@]2(C)[C@H](CC[C@@]24CCC(=O)O4)[C@@H]13,7.86% (inactive)
2,CN[C@H](CC(C)C)C(=O)N[C@H]1C(=O)N[C@@H](CC(N)=O)C(=O)N[C@@H]2C(=O)N[C@H]3C(=O)N[C@H](C(=O)N[C@H](C(=O)O)c4cc(O)cc(O)c4-c4cc3ccc4O)[C@H](O)c3ccc(c(Cl)c3)Oc3cc2cc(c3O[C@@H]2O[C@H](CO)[C@@H](O)[C@H](O)[C@@H]2O[C@H]2C[C@](C)(N)[C@H](O)[C@H](C)O2)Oc2ccc(cc2Cl)[C@H]1O,28.2% (inactive)
3,Cc1cn([C@@H]2O[C@H](CO)[C@@H](O)[C@H]2F)c(=O)[nH]c1=O,-2.73% (inactive)
4,Cc1ccccc1C(=O)Nc1ccc(C(=O)N2CCCC(O)c3cc(Cl)ccc32)c(C)c1 (centres undefined),42.3% (inactive)
5,CNC(=O)Nc1ccc(-c2nc(N3CC4CCC(C3)O4)c3cnn(C4CCC5(CC4)OCCO5)c3n2)cc1,12.5% (inactive)
6,CN[C@H]1[C@@H](O)[C@@H]2O[C@@H]3O[C@H](C)CC(=O)[C@]3(O)O[C@@H]2[C@@H](NC)[C@H]1O,-2.61% (inactive)
7,O=c1[nH]c(=O)n([C@H]2C[C@@H](O)[C@@H](CO)O2)cc1C=CBr,-5.62% (inactive)
8,C=Cc1c(C)c2cc3nc(cc4[nH]c(cc5nc(cc1[nH]2)C(C)=C5CCC(=O)O)c(CCC(=O)OC)c4C)[C@@]1(C)C3=CC=C(C(=O)OC)[C@H]1C(=O)OC,34.1% (inactive)
9,CC(C)(O)CC[C@@H](O)[C@](C)(O)[C@H]1CC[C@@]2(O)C3=CC(=O)[C@@H]4C[C@@H](O)[C@@H](O)C[C@]4(C)[C@@H]3CC[C@]12C,-7.8% (inactive)
10,CCCCC(=O)O[C@]1(C(=O)CO)[C@@H](C)C[C@H]2[C@@H]3CCC4=CC(=O)C=C[C@]4(C)[C@@]3(F)[C@@H](O)C[C@@]21C,25.7% (inactive)
11,CC(=O)C1=C(O)C=C2Oc3c(C(C)=O)c(O)c(C)c(O)c3C2(C)C1=O (centres undefined),8.46% (inactive)
12,C=CC(=O)N1CCc2ccc(-n3c(=O)ccc4cnc5ccc(-c6cnn(C)c6)cc5c43)cc21,27.4% (inactive)
13,CC(Cc1ccc(O)c(O)c1)(NN)C(=O)O (centres undefined),5.14% (inactive)
14,CCNC(=O)Nc1ccc(-c2nc3c(c(N4CCOC[C@H]4C)n2)CCN(C2COC2)C3)cc1,13.6% (inactive)
15,CC1(C)O[C@@H]2C[C@H]3[C@@H]4CCC5=CC(=O)C=C[C@]5(C)[C@@H]4[C@@H](O)C[C@]3(C)[C@]2(C(=O)CO)O1,-0.0925% (inactive)
16,O=C(Nc1ccc(Oc2ccnc3[nH]ccc23)c(F)c1)c1cccn(-c2ccc(F)cc2)c1=O,120% (inactive)
17,C[C@@H]1[C@H](C)CC[C@]2(C(=O)O)CC[C@]3(C)C(=CC[C@@H]4[C@@]5(C)C[C@@H](O)[C@H](O)[C@@](C)(CO)[C@H]5CC[C@]43C)[C@@H]12,213% (inactive)
18,CCCCCCCCCCCCc1ccc(S(=O)(=O)Nc2nncs2)cc1,15.8% (inactive)
19,CON=C(C(=O)N[C@@H]1C(=O)N2C(C(=O)O)=C(CSC(=O)c3ccco3)CS[C@H]12)c1csc(N)n1,-6.59% (inactive)
